These results are taken from the supplement of paper PMC6555819.

What all share (assay): PBM binding z-score (relative to random genomic background probes); higher = stronger binding; sequences stand for … in GC…GCGATTGACAGCGTAGAATGAAGG
The subject of experiment [1] is FXR:RXRa (NR concentration 270 nM, RXRa partner concentration 90 nM). A digest of the protocol: (§1)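 The probes on custom Agilent 4×180K protein-binding microarrays were double-stranded, with 34-nt variable regions bearing direct-repeat seeds, single-nucleotide variants, half-site ablations and random human genomic background sequences. Incubation lasted 1 h with ligand-free nuclear receptor dimers in PBS pH 7.4, 2% milk, 0.02% Triton X-100, 1 mM DTT, 0.2 mg/mL BSA and 0.4 mg/ml salmon testes DNA. Antibodies against each partner (one per run) detected bound dimers, and fluorescence scans were regression-normalized. Binding z-scores take the random background probes as reference.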

In experiment [2] the test system is LXRa:RXRa (NR concentration 270 nM, RXRa partner concentration 90 nM). A digest of the protocol: as §1
Experiment [3] relates to LXRa homodimer (NR concentration 270 nM). A digest of the protocol:
as §1

The test system of experiment [4] is LXRb:RXRa (NR concentration 270 nM, RXRa partner concentration 90 nM). A digest of the protocol: as §1
The subject of experiment [5] is LXRb homodimer (NR concentration 270 nM). Summed up:
as §1

Experiment [6] relates to PPARa:RXRa (NR concentration 270 nM, RXRa partner concentration 90 nM). Summed up:
as §1

Experiment [7] has as its system PPARg:RXRa (NR concentration 180 nM, RXRa partner concentration 90 nM). Summed up: as §1
The test system of experiment [8] is PPARg:RXRa 270nM:90nM, anti-RXR (NR concentration 270 nM, RXRa partner concentration 90 nM). A digest of the protocol:
as §1

In experiment [9] the test system is PPARg:RXRa 30nM:10nM, anti-RXR (NR concentration 30 nM, RXRa partner concentration 10 nM). A digest of the protocol: as §1
Experiment [10] concerns PPARg:RXRa 90nM:30nM, anti-RXR (NR concentration 90 nM, RXRa partner concentration 30 nM). Summed up:
as §1

The subject of experiment [11] is PPARg:RXRa DBDmut IVT, anti-RXR (DBD mutation: RXRa K156A/R161A, NR concentration 270 nM, RXRa partner concentration 90 nM). Summed up: as §1
The test system of experiment [12] is PPARg:RXRa IVT, anti-PPARg (NR concentration 270 nM, RXRa partner concentration 90 nM). A digest of the protocol:
as §1

Experiment [13] relates to PPARg DBDmut:RXRa IVT, anti-PPARg (DBD mutation: PPARg1 K132A/R137A, NR concentration 270 nM, RXRa partner concentration 90 nM). Summed up: as §1
Experiment [14] has as its system PPARg DBDmut IVT, anti-PPARg (DBD mutation: PPARg1 K132A/R137A, NR concentration 270 nM). A digest of the protocol:
as §1

In experiment [15] the test system is PPARg homodimer (NR concentration 180 nM). Summed up: as §1
Experiment [16] deals with PXR:RXRa (NR concentration 270 nM, RXRa partner concentration 90 nM). A digest of the protocol:
as §1

Experiment [17] concerns PXR homodimer (NR concentration 270 nM). A digest of the protocol:
as §1

Experiment [18] concerns RARa:RXR (NR concentration 270 nM, RXRa partner concentration 90 nM). Summed up:
as §1

Experiment [19] concerns RARa homodimer (NR concentration 270 nM). Summed up: as §1
For experiment [20], the system named is RARb:RXRa (NR concentration 270 nM, RXRa partner concentration 90 nM). A digest of the protocol: as §1

As for TAGCCTAAGTCATTGGGCCAGTATAGTACGCATC, the PBM binding z-score is -0.205 in experiment [1]; -0.421 in experiment [2]; -0.659 in experiment [3]; -0.39 in experiment [4]; -0.339 in experiment [5]; -0.181 in [6]. Moreover, the PBM binding z-score was 0.256 in [7]; -0.24 in experiment [8]; -0.281 in [9]; -0.391 in experiment [10]; -0.775 in [11]; -0.00957 in experiment [12]. Moreover, the PBM binding z-score in [13] is -0.0162; in [14], -1.02; in experiment [15], -0.452; in experiment [16], -0.441; in [17], -0.814; in experiment [18], -0.394. Also, the PBM binding z-score in experiment [19] was -0.564; in experiment [20] it was 0.068.
With TCGAGTAGGTTAGTCGAGGCATTCAGCCAACATA, the PBM binding z-score was 0.165 in experiment [1]; -0.288 in experiment [2]; -0.432 in [3]; -0.531 in [4]; -1.3 in experiment [5]; 0.172 in experiment [6]. In addition, the PBM binding z-score in experiment [7] is -0.115; in experiment [8], 0.522; in experiment [9], 0.735; in experiment [10], 0.72; in experiment [11], 1.97; in experiment [12] it was 1.28. Moreover, the PBM binding z-score in experiment [13] was -0.938; in experiment [14] it was -0.136; in [15], 0.168; in [16] it was -0.24; in experiment [17] it was -0.481; in experiment [18] it was 0.0963. Besides, the PBM binding z-score is -0.326 in experiment [19] and -0.133 in [20].
As to CGAACGAGGGCTTGAGTTGATAGCAAATGCCGAT, the PBM binding z-score is -0.357 in experiment [1]; -0.589 in experiment [2]; -0.512 in [3]; -0.688 in [4]; -0.924 in experiment [5]; -0.425 in [6]. Besides, the PBM binding z-score in [7] is 0.25; in experiment [8], -0.478; in experiment [9], -0.548; in experiment [10] it was -0.639; in experiment [11], 0.359; in experiment [12], -0.447. In addition, the PBM binding z-score was -0.831 in experiment [13]; -1.02 in experiment [14]; -0.915 in [15]; -0.245 in experiment [16]; -0.409 in experiment [17]; -0.285 in experiment [18]. In addition, the PBM binding z-score in experiment [19] is -0.522; in experiment [20] it was -0.252.
CTCGAAAGGTCGGTTTAGGTGAGTATACGGATAA: the PBM binding z-score was 2.13 in [1]; 1.54 in [2]; -0.093 in [3]; 1.7 in experiment [4]; 0.329 in experiment [5]; 2.44 in [6]. For the same sequence, the PBM binding z-score in [7] is 0.282; in [8] it was 1.04; in experiment [9], -0.0408; in [10] it was 0.683; in experiment [11] it was 0.133; in experiment [12] it was 0.896. Further, the PBM binding z-score is 0.666 in experiment [13]; 0.13 in experiment [14]; 1.29 in experiment [15]; 1.51 in [16]; 0.344 in [17]; 1.64 in [18]. In addition, the results for the PBM binding z-score in experiment [19] and in experiment [20] were 0.736 and 2.66, respectively.
For ACTCGGAGGACAAAGCTCAGAGCTACGCCAGTGA, the PBM binding z-score is -0.419 in experiment [1]; -0.663 in experiment [2]; -0.768 in experiment [3]; -1.06 in [4]; -0.958 in experiment [5]; -0.608 in experiment [6]. Moreover, the PBM binding z-score in [7] is 0.401; in [8], -0.00696; in experiment [9], -0.67; in experiment [10] it was -0.314; in experiment [11], -0.219; in experiment [12] it was -0.357. Further, the PBM binding z-score in experiment [13] was -0.787; in experiment [14], -1.32; in [15] it was -1.15; in experiment [16], -0.902; in experiment [17], -0.759; in [18], -1.14. The PBM binding z-score in [19] is -0.639; in experiment [20], 0.77.
For the sequence CCTACTGGGCCAGAGGTCATTGATTCCAATGCTC, the PBM binding z-score in [1] is 3.89; in experiment [2], 4.31; in [3] it was 4.08; in experiment [4], 4.28; in [5], 0.315; in experiment [6], 5.3. Also, the PBM binding z-score is 9.61 in experiment [7]; 8.53 in experiment [8]; 9.24 in experiment [9]; 9.4 in [10]; 3.69 in experiment [11]; 4.99 in experiment [12]. Further, the PBM binding z-score in experiment [13] was 0.0395; in experiment [14] it was -0.7; in experiment [15], 2.97; in experiment [16], 4.8; in experiment [17] it was 1.58; in experiment [18] it was 4.62. Besides, the figures for the PBM binding z-score in [19] and in experiment [20] were 0.505 and 3.63, respectively.
With ATCTTTAGGTAACCAAGTTCAGTGAATGCCGAAC, the PBM binding z-score in experiment [1] amounted to 0.613; in experiment [2], 1.14; in experiment [3] it was 0.896; in [4], 0.862; in [5] it was 1.2; in [6] it was 0.968. Further, the PBM binding z-score in [7] was 0.323; in experiment [8] it was 0.52; in experiment [9], 0.251; in [10], 0.342; in experiment [11], 2.35; in experiment [12], 1.85. Besides, the PBM binding z-score turned out to be 1.09 in experiment [13]; 1.61 in experiment [14]; 0.811 in experiment [15]; 2.06 in [16]; 1.53 in experiment [17]; 1 in experiment [18]. Moreover, the PBM binding z-score in experiment [19] was determined as 0.564; in experiment [20], 1.31.
